Results taken from PubChem BioAssay (EPA / NIEHS).
Results filed as inconclusive are left out. Activity calls are given as the source filed them. How the source made its calls, unless noted: active means hit-call score of the fitted dose curve at least 0.9, where 1 is the maximum; inactive means score below 0.9.

Tests used:
[1] = CCTE_Padilla_ZF_Score.Craniofacial: CCTE's 144 Hour Post-fertilization zebrafish Assay Score for Craniofacial Malformation, Padilla Lab (AID 2284405)
Summary of the method: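 Craniofacial defects were scored at 6 dpf by two blinded observers using stereomicroscopy. Exposure of wild-type embryos began at 6–8 hpf in sealed wells of 10% Hanks' solution at 26C, with chemical removed by rinsing at 5 dpf.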

[2] = CCTE_Padilla_ZF_Score.Edema: CCTE's 144 Hour Post-fertilization zebrafish Assay Score for Edema Malformation, Padilla Lab (AID 2284406)
Summary of the method: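 Edema scored at 6 dpf by two blinded observers under a stereo microscope, in single outbred wild-type larvae exposed from 6-8 hpf in sealed wells (Hanks', 26C, 14:10 h light) and chemical-free after a 5 dpf rinse.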

[3] = CCTE_Padilla_ZF_Score.Spine: CCTE's 144 Hour Post-fertilization zebrafish Assay Score for Spine Malformation, Padilla Lab (AID 2284407)
Summary of the method: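 Spine malformation scored at 6 dpf by two independent blinded observers under stereomicroscope, after static sealed exposure from 6–8 hpf at 26C in Hanks' solution with rinse on 5 dpf. Positive-direction fit against DMSO control.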

[4] = CCTE_Padilla_ZF_Score.Swim_bladder: CCTE's 144 Hour Post-fertilization zebrafish Assay Score for Swim Bladder Malformation, Padilla Lab (AID 2284408)
Summary of the method: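 Swim bladder inflation scored at 6 dpf by two blinded observers under a stereo microscope. Exposure ran from 6–8 hpf in sealed wells of 10% Hanks' at 26C, with rinsing at 5 dpf; DMSO served as baseline.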

[5] = CCTE_Padilla_ZF_Score.Position: CCTE's 144 Hour Post-fertilization zebrafish Assay Score for Position, Padilla Lab (AID 2284409)
Summary of the method: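 Wild-type zebrafish embryos (with chorions) exposed singly from 6–8 hpf in sealed wells of Hanks' solution at 26C, rinsed at 5 dpf. At 6 dpf, blinded assessors scored abnormal water-column position by brightfield stereomicroscopy, relative to DMSO.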

[6] = CCTE_Padilla_ZF_Score.Living: CCTE's 144 Hour Post-fertilization zebrafish Assay Score for Viability, Padilla Lab (AID 2284410);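 further: larval death at 6 dpf judged by absent heartbeat or coagulation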
Summary of the method: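 Mortality at 6 dpf, judged as absent heartbeat or coagulation by two blinded observers, after sealed static exposure beginning at 6–8 hpf at 26C. Larvae were rinsed free of chemical at 5 dpf, and activity was fitted relative to DMSO.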

[7] = CCTE_Padilla_ZF_Score.Tail: CCTE's 144 Hour Post-fertilization zebrafish Assay Score for Tail Malformation, Padilla Lab (AID 2284414)
Summary of the method: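 Tail malformations were scored at 6 dpf by two blinded assessors under a stereo microscope. Chorionated embryos had been exposed from 6-8 hpf in sealed wells of 10% Hanks' at 26 C, then rinsed free of chemical at 5 dpf.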

[8] = system: SRY-box transcription factor 2 (SOX2) Protein Expression, Deisenroth Lab, SOX2 (gene 6657); test: CCTE_Deisenroth_DEVTOX-GLR_legacy_Sox2: (Legacy) CCTE's DevTox GLR-Endo Assay Evaluation of SRY-box transcription factor 2 (SOX2) Protein Expression, Deisenroth Lab (AID 2284346)
Summary of the method: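 Two exposures, 24 h apart, during 48 h defined-media differentiation of seeded RUES2-GLR cells; nuclei-stained cells imaged. Sox2 positivity called at 5x BMAD above endoderm control median, DMSO median subtracted.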

[9] = system: SRY-box transcription factor 2 (SOX2) Protein Expression, Deisenroth Lab, SOX2 (gene 6657); test: CCTE_Deisenroth_DEVTOX-GLR_Endo_SOX2: CCTE's DevTox GLR-Endo Assay Evaluation of SRY-box transcription factor 2 (SOX2) Protein Expression, Deisenroth Lab (AID 2284412; active means hit-call score of the fitted dose curve at least 0.9, where 1 is the maximum)
Summary of the method: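 Endpoint is percent SOX2-positive cells (SOX2+ count/total cells) minus 0.2% DMSO control, from high-content imaging of fixed, nuclear-stained RUES2-GLR cells. Dosing twice at 24 h intervals over 48 h differentiation, 1 nM–200 uM in 10 points.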

[10] = system: SRY-box transcription factor 17 (SOX17) Protein Expression, Deisenroth Lab, SOX17 (gene 64321); test: CCTE_Deisenroth_DEVTOX-GLR_Endo_SOX17: CCTE's DevTox GLR-Endo Assay Evaluation of SRY-box transcription factor 17 (SOX17) Protein Expression, Deisenroth Lab (AID 2284413)
Summary of the method: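 Fluorescent microscopy of a SOX17 reporter in RUES2-GLR pluripotent cells scored endoderm differentiation after 48 h and two 24-h-spaced exposures. Values are percent change in SOX17+ population against 0.2% DMSO, n=4 experimental replicates.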

[11] = Tanguay_ZF_120hpf_MO24: Oregon State University Tanguay Lab 24 Hour Post-fertilization zebrafish Assay for Mortality (AID 2284389)
Summary of the method: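 Embryo death at 24 hpf was recorded as present or absent in Tropical 5D zebrafish, dechorionated at 4 hpf and dosed statically from 6 hpf (28C, 0.64% DMSO); 5 uM trimethyltin chloride served as positive control.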

[12] = Tanguay_ZF_120hpf_DP24: Oregon State University Tanguay Lab 24 Hour Post-fertilization zebrafish Assay for Delayed Development (AID 2284390)
Summary of the method: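 Scored at 24 hpf as a binary present/absent call of delayed development by brightfield, with dead embryos not assessed. Embryos (5D wild type, chorion removed with pronase at 4 hpf) dosed statically from 6 hpf at 28 C in 0.64% DMSO.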

[13] = Tanguay_ZF_120hpf_CRAN: Oregon State University Tanguay Lab 120 Hour Post-fertilization zebrafish Assay for Craniofacial Malformation (AID 2284397)
Summary of the method: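 Scoring of craniofacial malformation as a binary endpoint was done at 120 hpf by brightfield microscopy and was not done in dead embryos. Exposure was static, starting at 6 hpf, in dechorionated wild-type embryos held singly at 28C with 0.64% DMSO final.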

[14] = Tanguay_ZF_120hpf_AXIS: Oregon State University Tanguay Lab 120 Hour Post-fertilization zebrafish Assay for Axial Malformation (AID 2284398)
Summary of the method: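 Scoring was binary (present or absent) for body-axis defects, judged by brightfield imaging at 120 hpf in surviving larvae. Exposure was static at 28C from 6 hpf in chorion-free 5D wild-type embryos, with 0.64% DMSO vehicle.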

[15] = Tanguay_ZF_120hpf_MORT: Oregon State University Tanguay Lab 120 Hour Post-fertilization zebrafish Assay for Mortality (AID 2284399)
Summary of the method: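 Mortality, recorded present/absent via brightfield imaging at 24 and 120 hpf, in 5D zebrafish embryos exposed statically from 6 hpf after pronase chorion removal. Exposure at 28C, 0.64% DMSO vehicle, DMSO baseline.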

[16] = Tanguay_ZF_120hpf_EDEM: Oregon State University Tanguay Lab 120 Hour Post-fertilization zebrafish Assay for Edema Malformation (AID 2284400)
Summary of the method: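 Edema recorded as a binary endpoint under brightfield at 120 hpf, excluding embryos that died. Exposure was static, sealed, 28C, from 6 hpf in dechorionated wild-type larvae, final DMSO 0.64%, DMSO as baseline.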

[17] = Tanguay_ZF_120hpf_BRN: Oregon State University Tanguay Lab 120 Hour Post-fertilization zebrafish Assay for Brain Region Malformation (AID 2284402)
Summary of the method: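 Binary brightfield scoring of brain malformation at 120 hpf in 5D wild-type larvae, chorion removed with pronase at 4 hpf. Static exposure began at 6 hpf, 28C, sealed plates, DMSO 0.64% (vol/vol) as vehicle baseline.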

[18] = Tanguay_ZF_120hpf_TCHR: Oregon State University Tanguay Lab 120 Hour Post-fertilization zebrafish Assay for Touch Responsive (AID 2284403)
Summary of the method: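 Binary touch-response calls are made at 120 hpf in 5D wild-type zebrafish larvae. These larvae were dechorionated with pronase and exposed singly from 6 hpf in sealed, dark plates at 28 °C with 0.64% DMSO final; dead embryos are excluded.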

[19] = Tanguay_ZF_120hpf_ANY: Oregon State University Tanguay Lab 120 Hour Post-fertilization zebrafish Assay for Any Mortality and Malformation (AID 2284404)
Summary of the method: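 Dechorionated Tropical 5D wild-type embryos, one per well from 6 hpf, static exposure in sealed, dark plates at 28C until 120 hpf, 0.64% DMSO final. Brightfield scoring of mortality and malformations as binary presence/absence, pooling 13 morphology endpoints.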

SERPINA7 (gene 6906) = test: CCTE_GLTED_hTBG: CCTE's human Thyroxine-binding Globulin (TBG) Inhibition Assay, Great Lakes Toxicology and Ecology Division (GLTED) Lab (AID 2284343; active means hit-call score of the fitted dose curve at least 0.9, where 1 is the maximum;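 further: active chemicals lower fluorescence versus DMSO baseline by displacing probe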)
Summary of the method: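 Fluorescence (ex 380/em 475) reports ANSA displaced from human TBG after a 2 h incubation with test chemical, without cells. Loss of signal indicates displacement, with DMSO serving as baseline.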

Measured: AC50

O=C(OC(=O)C(F)(F)C(F)(F)F)C(F)(F)C(F)(F)F
inactive: [1] | [2] | [3] | [4] | [5] | [6] | [7]

CCCCc1oc2ccccc2c1C(=O)c1cc(I)c(OCCN(CC)CC)c(I)c1
active: [8] 29.9 µM | [9] 31 µM | [10] 25.6 µM

O=C(O)CCC(F)(F)C(F)(F)C(F)(F)C(F)(F)C(F)(F)C(F)(F)F
active: [4] 10.4 µM | [6] 22.2 µM
inactive: [1] | [2] | [3] | [5] | [7]

FC(F)(F)C1(F)C(F)(F)C(F)(F)C(F)(F)C(F)(C(F)(F)F)C1(F)F (stereo not drawn)
inactive: [1] | [2] | [3] | [4] | [5] | [6] | [7]

O=P(O)(O)CCC(F)(F)C(F)(F)C(F)(F)C(F)(F)C(F)(F)C(F)(F)F
active: [2] 23.9 µM | [6] 32.1 µM
not listed: [8] | [9] | [10] | SERPINA7 (gene 6906)
inactive: all other assays above

C=CC(=O)OCCC(F)(F)C(F)(F)C(F)(F)C(F)(F)C(F)(F)C(F)(F)C(F)(F)C(F)(F)F
not listed: [8] | [9] | [10] | SERPINA7 (gene 6906)
inactive: all other assays above

FC(OC(F)(F)C(F)(F)C(F)(F)F)C(F)(F)F (stereo not drawn)
inactive: [1] | [2] | [3] | [4] | [5] | [6] | [7]

O=C1NS(=O)(=O)c2ccccc21
inactive: [8] | [10]

CN(Cc1cnc2nc(N)nc(N)c2n1)c1ccc(C(=O)N[C@@H](CCC(=O)O)C(=O)O)cc1
active: [8] 0.0109 µM | [10] 0.319 µM

O=P(O)(O)CCC(F)(F)C(F)(F)C(F)(F)C(F)(F)C(F)(F)C(F)(F)C(F)(F)C(F)(F)F
active: SERPINA7 (gene 6906) 95.6 µM | [2] 1.69 µM | [4] 10 µM | [5] 65.2 µM | [6] 11.8 µM
not listed: [8] | [9] | [10]
inactive: all other assays above

O=C(F)C(F)(F)C(F)(F)C(F)(F)C(=O)F
inactive: [1] | [2] | [3] | [4] | [5] | [6] | [7]

Cc1cc(Cc2cc(C)cc(C(C)(C)C)c2O)c(O)c(C(C)(C)C)c1
active: SERPINA7 (gene 6906) 2.6 µM

O=CC(F)(F)C(F)(F)C(F)(F)C(F)F
inactive: [1] | [2] | [3] | [4] | [5] | [6] | [7]

FC(F)(F)N1C(F)(F)C(F)(F)OC(F)(F)C1(F)F
inactive: [1] | [2] | [3] | [4] | [5] | [6] | [7]

NC(C(F)(F)F)C(F)(F)F
inactive: [1] | [2] | [3] | [4] | [5] | [6] | [7]

FC1(F)C=CC(F)(F)C1(F)F
inactive: [1] | [2] | [3] | [4] | [5] | [6] | [7]

COC(=O)C(F)(F)C(F)(F)C(F)(F)C(F)(F)C(F)(F)F
inactive: [1] | [2] | [3] | [4] | [5] | [6] | [7]

CCCCCCCCCCCCOC(=O)c1cc(O)c(O)c(O)c1
active: SERPINA7 (gene 6906) 4.45 µM
